# Compound activity as filed in PubChem.
# MCF10A rereplic – inducers of DNA re-replication in MCF 10A breast cells. MCF 10A DNA re-replication, Hoechst nuclear intensity, 48 h. Potency, µM (titrated, usually from 46.1 µM), most hits filed as activators. actives 2.9% (n = 350,000). AID 624296; note: nearly all actives have a fitted effect of over 50% in size
# KB-3-1 cytotox – KB-3-1 parental cell cytotoxicity | actives 1.4% (n = 400,000) | KB-3-1 viability, CellTiter-Glo ATP luminescence, 72 h | Potency, µM (series often up to 46.1 µM), usual class: cytotoxic; note: nearly all actives have a fitted effect of over 60% in size
#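 Cells are dispensed, compounds pinned in, plates held at 37 °C for 72 h, then CellTiter-Glo is added and luminescence read after 10 minutes. Cell line: parental KB-3-1 in phenol-red-free DMEM, 10% FBS.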
# PINK1 expr mod – changes PINK1 expression | PINK1 immunofluorescence, high-content cytometry, 24 h | Potency, µM (doses to about 76.6 µM), most hits filed as activators | actives 0.2% (n = 410,000) | AID 624263; active = well fitted activation curve with a large enough effect; inconclusive = small, poorly fitted or top-dose-only effect; cell line not stated here; note: nearly all actives have a fitted effect of over 65% in size
#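 Measures PINK1 amount and localization on or inside mitochondria by immunofluorescence. Stable cells get compounds at 5 concentrations for 24 hours before fixation and staining; CCCP controls included.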
# KB-V1 MDR tox – KB-V1 MDR subline cytotoxicity | KB-V1 MDR cells viability, CellTiter-Glo, 72 h | Potency, µM (doses to about 46.1 µM), hits mostly cytotoxic | actives 3.4% (n = 400,000) | AID 1347076; note: nearly all actives have a fitted effect of over 60% in size
#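 Compound-treated KB-V1 multidrug-resistant cells, 72 h, 37 degrees C; viability by CellTiter-Glo. Fitted qHTS curves give the values.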
# TSG101-PTAP inh – blocks PTAP/TSG101 interaction to inhibit HIV-1 budding; Fluorescence polarization, FITC-PTAP peptide / Tsg101 binding; 340,000 tested, under 10 active; Q99816; Potency, µM (top dose mostly 115 µM), hits mostly inhibitors; AID 493005; active = well fitted inhibition curve with a large enough effect in the main read-out, with a control signal flat, not every such curve was filed as active; inconclusive = small, poorly fitted or top-dose-only effect, or effect the other way, or a change in a side signal; inactive = no such curve, though single readings can be large or run the other way
# Target sequence (Q99816 whole entry, looked up): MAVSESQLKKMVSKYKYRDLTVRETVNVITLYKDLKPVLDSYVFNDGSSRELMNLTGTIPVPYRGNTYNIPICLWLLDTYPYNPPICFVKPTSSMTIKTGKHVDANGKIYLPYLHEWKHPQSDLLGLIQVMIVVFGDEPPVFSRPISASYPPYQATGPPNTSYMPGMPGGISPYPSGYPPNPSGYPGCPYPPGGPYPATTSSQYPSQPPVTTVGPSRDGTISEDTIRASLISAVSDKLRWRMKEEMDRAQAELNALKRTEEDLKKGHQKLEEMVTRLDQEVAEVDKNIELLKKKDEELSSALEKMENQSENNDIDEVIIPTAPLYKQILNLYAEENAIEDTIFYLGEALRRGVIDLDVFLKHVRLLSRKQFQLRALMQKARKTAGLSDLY
#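 Steps: Tsg101 binding domain dispensed (10 uM final), compounds pinned in DMSO, FITC-labeled PTAP-motif peptide added (50 nM final); after 20 min binding at room temperature, polarization measured.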
# SW480 rereplic – DNA re-replication induction in SW480 cells | SW480 DNA re-replication, Hoechst DNA content imaging, 48 h | Potency, µM (top dose mostly 46.1 µM), usual class: activators | AID 624297 | actives 1.8% (n = 340,000); note: nearly all actives have a fitted effect of over 55% in size
#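 250 cells/well; 23 nL cpd via pin tool; 48 hr, 37 C, 5% CO2; Hoechst 40 min; imager read of total nuclear intensity, ex 405/em 500-530 nm.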
# Hits are given with their value; i = inactive; ? = inconclusive; nt = not tested or not shown; ! = not confirmed by another sample. A selection: hits, their analogues and other compounds. The true share with any hit is near 6.8%. Unless noted, calls come from the whole dose curve; as a rule, active = well fitted curve in the direction sought with a large enough effect; inconclusive = small, poorly fitted or top-dose-only effect, or another doubt; inactive = no such curve, though single readings can be large; an effect the other way counts as inactive or inconclusive.
SMILES,MCF10A rereplic,KB-3-1 cytotox,PINK1 expr mod,KB-V1 MDR tox,TSG101-PTAP inh,SW480 rereplic
Cc1c(C(=O)Nc2ccccc2Cl)oc2ccc(S(=O)(=O)N3CCCCCC3)cc12,nt,i,i,i,nt,nt
COC(=O)CC1=NN(c2ccccc2)C(=O)/C1=C\c1ccc(OC)cc1,i,i,i,i,i,i
COc1cccc(-c2cnc3c(NC=O)cc(-c4cccc(C(=O)N(C)C)c4)cn23)c1,nt,i,i,23µM,nt,nt
Cc1[nH]c2ccc(F)cc2c(=O)c1SC(F)(F)C(F)C(F)(F)F (stereo not given),i,i,i,i,i,i
CCN1CCN(c2cc(C)c3cc(NC(=O)/C=C/c4ccc(OCCC(C)C)cc4)ccc3n2)CC1,nt,nt,i,nt,nt,nt
COC(=O)c1ccccc1-c1cc(C)cc2c1OC(CNC(=O)C1CCCO1)C2 (stereo not given),nt,nt,i,nt,nt,nt
CCCC(=O)NC(NC(=S)Nc1ccc(S(N)(=O)=O)cc1)C(Cl)(Cl)Cl (stereo not given),i,i,i,i,i,i
Cn1c(SCc2ccc(Br)cc2)nc2c(c1=O)SCC2,i,20.6µM,i,20.6µM,i,i
CSc1ccccc1NC(=O)CN(C)C(=O)COc1cccc2cccnc12,?,i,i,i,i,5.8µM
COc1ccc(-c2cc3nc(C)c(CCC(=O)NC(C)c4ccccc4)c(C)n3n2)c(OC)c1 (stereo not given),nt,i,i,i,nt,nt
COc1ccccc1NC(=O)C(=O)N1N=C(C(C)C)CC1(O)C(F)(F)F (stereo not given),8.2µM,i,nt,i,i,i
COc1cccc(/C=N/Nc2cc(Cl)nc(C)n2)c1O,7.3µM,i,i,?,i,0.29µM
CCCS(=O)(=O)NCc1cn2cccc(C)c2n1,2.6µM,i,i,i,i,10µM
C=CCNc1nnc(SC2CC(=O)N(c3ccc(OC)cc3)C2=O)s1 (stereo not given),5.8µM,i,i,i,nt,i
Cc1ccc(C(=O)CC2(O)C(=O)N(Cc3ccccc3)c3ccc(Br)cc32)cc1 (stereo not given),nt,nt,i,nt,nt,nt
Cc1nc(Nc2nc(CSc3nc4ccccc4[nH]3)cc(=O)[nH]2)nc2ccccc12,11.6µM,?,i,i,i,?
Fc1ccc2[nH]c3c(N4CCN(c5ccccc5)CC4)ncnc3c2c1,?,i,i,16.4µM,i,i
O=C(COC(=O)CNC(=O)C1CCCCC1)NC1CC1,nt,?,i,i,nt,nt
COc1ccc(C2C3=C(COC3=O)Oc3cc4c(cc32)OCO4)cc1OC (stereo not given),2.3µM,0.92µM!,i,?,i,5.8µM
O=C(/C=C/c1ccc(OC(F)(F)F)cc1)Nc1cccc([S+](=O)([O-])Nc2ccccc2F)c1,nt,i,nt,i,nt,nt
COc1ccc(CN2C(=O)C(C)Nc3ncnc(N4CCOCC4)c32)cc1 (stereo not given),?,?,i,18µM,i,?
Cc1ccccc1-n1nc(C)c2cc(C(=O)N3CCN(S(=O)(=O)c4ccccc4)CC3)sc21,i,i,i,23µM,i,i
NC(=O)c1nsc(C(=O)N(Cc2ccco2)C(C(=O)NCc2ccc(F)cc2)c2ccc(O)cc2)c1N (stereo not given),i,i,i,i,i,i
COc1ccc(OC)c(NC(=O)c2ccc(S(=O)(=O)N3CCOCC3)cc2)c1,i,i,i,i,i,i
CSc1cccc(NC(=O)C2CCCN(C(=O)c3cnn(-c4ccc(F)cc4)c3-n3cccc3)C2)c1 (stereo not given),nt,nt,i,nt,nt,nt
SMILES,MCF10A rereplic,KB-3-1 cytotox,PINK1 expr mod,KB-V1 MDR tox,TSG101-PTAP inh,SW480 rereplic
CN(C)c1ccc(-c2noc(C3CCN(C(=O)Nc4ccc(Cl)cc4)CC3)n2)cc1,?,i,i,?,i,?
CCCCc1nc2ccccc2c(=O)n1NC(=O)c1c(O)c2c(n(CC(C)C)c1=O)CCCC2,i,4.6µM,i,2.6µM,i,i
CNC(=O)c1nnsc1S(=O)c1ccc(Cl)cc1 (stereo not given),2.3µM,?,i,i,i,?
CCc1cccc(NC(=O)CN(c2ccc(C)cc2)S(=O)(=O)c2c(C)noc2C)c1,12µM,i,i,?,i,i
N#Cc1nc(Cc2ccccc2)oc1NCc1ccccc1,i,i,i,?,i,i
COc1ccc(C(=O)N/C(=C\c2cccs2)c2nc3ccccc3[nH]2)cc1OC,i,i,i,i,i,i
CCOC(=O)c1c(C)[nH]c(C(=O)COC(=O)C2(C)CC2(Cl)Cl)c1C (stereo not given),i,i,i,13µM,i,i
COc1ccc(O)c(/C=N/Nc2nc(Nc3ccccc3)nc(-n3nc(C)cc3C)n2)c1,?,15µM,i,?,i,?
COc1ccccc1OCC(=O)Nc1nc(-c2ccc(Br)cc2)ns1,nt,nt,i,nt,nt,nt
COc1ccc(-c2cc(C(=O)Nc3nc4ccccc4s3)c3ccccc3n2)cc1OC,2.91µM,i,i,i,i,?
COCc1nnc(NC(=O)CCS(=O)(=O)c2ccccc2)s1,?,i,i,i,i,15µM
Cc1cc(C(=O)CSc2nc3ccccc3[nH]2)c(C)n1CC1CCCO1 (stereo not given),?,3.66µM,i,2.31µM,i,i
Cc1nonc1NC(=O)CSc1nc(C23CC4CC(CC(C4)C2)C3)nc2ccccc12,10µM,?,i,?,i,?
CCCC(C(=O)NC(C)(C)C)N(CC1CCCO1)C(=O)c1snc(C(N)=O)c1N (stereo not given),i,i,i,?,i,i
Cc1ccccc1N1CCN(S(=O)(=O)c2ccccc2)CC1,i,?,i,21µM!,i,i
CCOC(=O)N1CCN(C(=O)c2ccc3c(c2)N(Cc2ccccc2F)C(=O)c2ccccc2S3=O)CC1 (stereo not given),nt,i,i,i,nt,nt
CC1(C)Cc2c(C#N)c(NCCN3CCOCC3)nc(-c3ccccc3)c2CO1,i,i,i,i,i,7.31µM
O=C(Cc1ccccc1)NCC(=O)N/N=C/c1ccc([N+](=O)[O-])s1,i,?,?,?,i,15µM
CCN(CC)CCNC(=O)c1ccc(N2CCCCC2)c(NS(=O)(=O)c2ccc(C)cc2)c1,i,?,i,?,i,26µM
CN(C)c1cccc(NC(=O)c2ccco2)c1,i,i,i,i,i,i
CCCOc1ccccc1NC(=O)/C=C/C(N)=O,4.5µM,i,i,i,i,13µM
Cc1nn(C)c2c1c(-c1ccccc1)cc(=O)n2Cc1ccc(F)cc1,nt,i,?,i,nt,nt
OC(c1ccc2c(c1)CN(Cc1c[nH]c3ccccc13)CCO2)c1ccccn1 (stereo not given),nt,nt,i,nt,nt,nt
CCOC(=O)Cc1csc(NC(=O)CSc2nnc(-c3ccncc3)o2)n1,i,i,i,i,i,14.6µM
CC(=O)/C(N=Nc1ccc(SC(F)F)cc1)=C(\C)O,?,i,i,i,i,8.2µM
CCOC(=O)c1c(C)[nH]c(C)c1C(=O)CSc1nc2ccccc2c(=O)n1-c1ccc(CC)cc1,?,23µM,i,7.3µM,i,i
